NADH enzymes = inhibitors of enzymes used to reach an NAD/NADH endpoint. coupled PK/LDH NADH assays, four targets. IC50, µM (series often up to 10 µM), without a hit: top-dose inhibition. 65,000 tested, 0.02% active. AID 774;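 active = single-dose screening hits from any of four coupled enzyme assays that gave an IC50 when retested across doses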;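 note: the DPM-DC format reads NADH fluorescence rather than 340 nm absorbance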
Spn DPM-DC inh = S. pneumoniae DPM-DC inhibition. purified DPM-DC, PK/LDH coupled NADH fluorescence. calls only at 10 µM. 65,000 tested, 0.49% active. AID 556;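 active = the 320 compounds with the highest percent inhibition in the single-dose primary screen, excluding strongly autofluorescent ones, cut at about 32% in these data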;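 note: kinetic rate of NADH fluorescence loss reporting ADP formed by the decarboxylase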
Fluor 339 460 = intrinsic fluorescence of library compounds, ex339/em460 – biochemical, MLSMR library, data from DPM-DC assay, artefact control, profiling panel; 65,000 tested, 5.5% active; compound autofluorescence, ex339/em460 nm, NADH buffer; hits give high values; 1 = no-compound wells, NADH background; fluorescence fold increase at 10 µM;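 active = at 10 µM, mean starting fluorescence two-fold or more over control wells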;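 note: signal is the first read of a kinetic run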
A340 absorber = compound absorbs light at 340 nm; AID 708; fold change at 10 µM; compound absorbance at 340 nm, fold over control; 65,000 tested, under 10 active;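 active = at 10 µM dose, initial 340 nm absorbance at least 2 fold that of control wells; inactive = change under 2 fold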;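 note: initial absorbance extrapolated from kinetic A340 decline of NADH oxidation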
PMK inhibit = inhibitors of Streptococcus pneumoniae phosphomevalonate kinase. purified PMK, PK/LDH-coupled NADH absorbance 340 nm. inhibition, % at 10 µM. 65,000 tested, 0.49% active. AID 539;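 active = top-ranked compounds by inhibition in the single 10 µM screen, taking a fixed number of the strongest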;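 note: 0% = full reaction with DMSO carrier and 100% = background rate without enzyme reaction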
Spn MK inh = S. pneumoniae mevalonate kinase inhibition; inhibition, % at 10 µM; AID 555; purified MK, PK/LDH-coupled NADH absorbance 340 nm; 65,000 tested, 0.48% active;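 active = ranked among the strongest by inhibition in the single 10 µM screen, a fixed top-ranked set picked for dose follow-up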
* hit, by the source's call; i = inactive; . = no result given; + = active, no number. Shown are actives, neighbours in structure and some others; about 6.5% of the full set was active somewhere.

SMILES | NADH enzymes | Spn DPM-DC inh | Fluor 339 460 | A340 absorber | PMK inhibit | Spn MK inh
CCCn1c(SCC(=O)Nc2ccccc2-c2ccccc2)nnc1-c1ccoc1C | 6.0% | i | 1.12 | 0.99 | 10.0 | 9.0
COc1cc(NC(=O)c2cc3ccccc3o2)c(OC)cc1Cl | 8.0% | . | 2.22* | 1.05 | 10.0 | 5.0
COc1ccccc1-c1nnc(Nc2nc3c(OC)cccc3s2)o1 | 9.0% | i | 1.65 | 1.25 | 13.0 | 0.0
c1ccc2nc(-c3nc4ccccc4o3)ccc2c1 | 11.0% | . | 2.11* | 1.17 | 5.0 | 17.0
CCOC(=O)Nc1ccc(OC)cc1S(=O)(=O)N1CCCCC1 | 1.0% | i | 1.07 | 1.02 | 8.0 | 3.0
Cc1ccc(CNc2oc(-c3ccco3)nc2C#N)cc1 | 5.0% | . | 2.1* | 1.04 | 3.0 | 7.0
O=C(Nc1ccc(F)cc1)N(CCCN1CCOCC1)Cc1cc2cc3c(cc2[nH]c1=O)OCO3 | 11.0% | + | 2.71* | 1.05 | 27.0* | 7.0
CCN(CC)c1ccc(NC(=O)CN2CCN(c3ccccc3F)CC2)cc1 | 3.0% | i | 1.13 | 1 | 6.0 | 4.0
Cc1ccc2c(c1)N(CCC(=O)NCCCOC(C)C)C(=O)C(C)O2 (centres undefined) | 6.0% | i | 1.09 | 0.96 | 8.0 | 10.0
COc1ccc(CNc2nc3nc(C)cc(C)n3n2)cc1OC | 1.0% | i | 1.06 | 1.01 | 5.0 | 4.0
Cn1c2c(c(=O)n(C)c1=O)C(c1ccccc1OC(F)F)C1=C(CCCC1=O)N2 (centres undefined) | 14.0% | i | 3.99* | 1 | 14.0 | 4.0
Cc1cc(NCCCN2CCOCC2)n2ncc(-c3ccc(Cl)cc3)c2n1 | 12.0% | . | 3.86* | 1.02 | 10.0 | 13.0
CCOc1ccc2[nH]c(=O)c(CN(CC3COCCO3)C(=O)c3ccco3)cc2c1 (centres undefined) | 11.0% | . | 4.03* | 1.03 | 17.0 | 5.0
O=C(c1noc2c1CCCCC2)N1CCN(C(c2ccccc2)c2ccccc2)CC1 | 2.0% | i | 1.07 | 1.03 | 0.0 | 7.0
N#Cc1c(-c2ccco2)nc(NCC2CCCO2)[nH]c1=O (centres undefined) | 9.0% | i | 1.09 | 1.11 | 7.0 | 13.0
CCCOc1ccc(OC(=O)c2ccc(Br)o2)cc1 | 2.0% | i | 1.12 | 1.06 | 0.0 | 5.0
CCOC(=O)C1CCCN(CC(=O)Nc2c(C(=O)OC)[nH]c3ccc(C)cc23)C1 (centres undefined) | 12.0% | i | 2.6* | 1.05 | 12.0 | 12.0
Cc1cc(=O)[nH]c(/N=C(\N)Nc2cccc3ccccc23)n1 | 22.0% | + | 1.06 | 1.04 | 19.0 | 9.0
O=C(CSCc1ccccc1)N1CCN(c2ccc(F)cc2)CC1 | 2.0% | i | 1.09 | 1.01 | 0.0 | 6.0
CCOc1ccc2[nH]c(C)cc(=O)c2c1 | 6.0% | . | 1.65 | 1.01 | 8.0 | 7.0
c1ccc2sc(-c3ccc4c(c3)OCO4)nc2c1 | 12.0% | . | 2.12* | 1.09 | 15.0 | 8.0
CCOC(=O)c1cnn(-c2cc(C)nc3c(-c4ccccc4)cnn23)c1N | 1.0% | i | 1.1 | 1 | 2.0 | 2.0
CCOc1ccc2nc(NC(=O)CN3CCC(n4nnc5cc(F)ccc54)CC3)sc2c1 | 1.0% | i | 1.22 | 1 | 2.0 | 1.0
Cc1cc(=O)oc2cc(OCC(=O)N3CCCC(C)C3)ccc12 (centres undefined) | 7.0% | i | 2.69* | 1.04 | 13.0 | 2.0
COc1ccccc1COCC(O)CNCC1(N2CCCCC2)CCCCC1 (centres undefined) | 19.0% | i | 1.12 | 1.06 | 16.0 | 41.0*
SMILES | NADH enzymes | Spn DPM-DC inh | Fluor 339 460 | A340 absorber | PMK inhibit | Spn MK inh
O=C(O)c1ccc(CNc2ccccc2C(=O)O)cc1 | 9.0% | i | 2.6* | 1.07 | 4.0 | 1.0
O=C1N[C@@H](Cc2cnc[nH]2)C(=O)N2CCC[C@@H]12 | 4.0% | i | 1.03 | 0.98 | 9.0 | 12.0
Clc1ccc2[nH]c3c(NCC4CCCO4)ncnc3c2c1 (centres undefined) | 9.0% | i | 2.5* | 1.08 | 11.0 | 2.0
O=C(CSc1nc2ccccc2[nH]1)Nc1ccccc1N1CCOCC1 | 2.0% | i | 1.05 | 1.05 | 1.0 | 4.0
CCOC(=O)c1cnc2cc3c(cn2c1=O)CCCC3 | 11.0% | . | 5.02* | 1.15 | 16.0 | 5.0
COc1ccccc1N/C(N)=N/c1nc(CSc2ccc(C)cc2)cc(=O)[nH]1 | 8.0% | i | 1.09 | 1.01 | 12.0 | 11.0
Cc1c(O)ccc2c3c(c(=O)oc12)CCCC3 | 9.0% | . | 3.89* | 1.07 | 8.0 | 9.0
COc1ccc(N(Cc2cc3cc(OC)ccc3[nH]c2=O)C(=O)C2CCCO2)cc1 (centres undefined) | 10.0% | i | 2.88* | 1.09 | 0.0 | 8.0
CCOc1ccc(-c2cc(C(=O)O)c3ccccc3n2)c(OCC)c1 | 6.0% | i | 1.78 | 1.13 | 0.0 | 6.0
Cc1cccc(N2CCN(C(=O)COc3cc(=O)n(C)c4ccccc34)CC2C)c1 (centres undefined) | 6.0% | i | 1.1 | 0.99 | 15.0 | 4.0
O=C1NC(Nc2nccs2)(C(F)(F)F)C(=O)N1CCc1ccccc1 (centres undefined) | 2.0% | i | 1.18 | 1.05 | 6.0 | 0.0
COc1ccc2oc(C(=O)C3CC3)c(N)c2c1 | 10.0% | i | 2.07* | 1.13 | 8.0 | 2.0
Cn1nc(-c2ccc(Cl)cc2)c2cc(C(=O)NC3CC3)sc21 | 3.0% | . | 2.12* | 1.07 | 6.0 | 0.0
Cc1oc2c(c1C(=O)NC(Cc1c[nH]c3ccccc13)C(=O)O)CCCC2 (centres undefined) | 6.0% | i | 1.07 | 1.01 | 10.0 | 3.0
CCOc1cccc2sc(NC(=O)c3ccc(Br)s3)nc12 | 1.0% | . | 2.09* | 1.15 | 0.0 | 1.0
Cc1ccc(OCC(=O)O)c(-n2nc3ccccc3n2)c1 | 8.0% | i | 1.21 | 1.04 | 12.0 | 7.0
CCOc1ccc(N2CC(C(=O)OC)CC2=O)cc1 (centres undefined) | 16.0% | + | 0.58 | 1.05 | 0.0 | 8.0
CCOc1ccc(C2C=C(c3ccc(F)cc3)Nc3ncnn32)cc1 (centres undefined) | 2.0% | . | 2.48* | 1.02 | 0.0 | 0.0
Cc1cccc(OCCCCCn2ccnc2)c1 | 16.0% | i | 1.12 | 1.03 | 0.0 | 48.0*
CC1CCCC(C)N1C(=O)CSc1nnc(C2CCCCC2)o1 (centres undefined) | 6.0% | i | 1.15 | 0.99 | 6.0 | 7.0
CCOC(=O)c1sc(C)c(C(=O)NCCCN2CCOCC2)c1N | 7.0% | i | 2.26* | 1.06 | 4.0 | 4.0
CN(C)CCCN1C(=O)C(=O)/C(=C(/O)c2ccc(S(=O)(=O)N(C)C)cc2)C1c1ccncc1 (centres undefined) | 2.0% | i | 1.03 | 1.06 | 0.0 | 4.0
